Data reported in PubChem BioAssay AID743185 (Broad Institute, 2013).
Active and inactive are the calls of the source.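 The calls were made as follows: active = ATP loss in HepG2 cells with fitted half-maximal concentration at most twice the top tested dose; inconclusive = flat curve showing moderate loss, or a poor fit; inactive = opposite effect, flat near zero, or weaker potency.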

Test: viability loss in HepG2 cells – cell-based, luminescence, dry powder, set 5, cytotoxicity control, dose response (AID 743185)

Compound	outcome
CSc1ccc(/C=N/NC(=O)c2ccc3nc[nH]c3c2)cc1	inactive
O=C(N/N=C/c1c[nH]c2ccccc12)c1cccs1	inactive
